# Experimental data: PubChem BioAssay (NCATS)
# Records with an inconclusive call do not appear. The source made the active and inactive calls. Calls follow the shape of the dose curve; as a rule, active = well fitted inhibition curve with a large enough effect; inconclusive = small, poorly fitted or top-dose-only effect; inactive = flat fitted curve, though single readings scatter.
# Tested on: P93_24
# Experiment: qHTS profiling for inhibitors of Plasmodium falciparum proliferation (AID 504749); also: nearly all actives have a fitted effect of over 60% in size;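 as to activity, negative = inhibition: 0% = DMSO vehicle and full inhibition = artemisinin control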
# Conditions: P. falciparum in erythrocytes, SYBR Green DNA, 72 h; series mostly up to 28.7 µM; activity, negative = inhibition: at the top concentration
# In short: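 Each compound contacts P. falciparum-infected red blood cells for 72 h at 37 C; lysis buffer (Tris, EDTA, saponin, Triton X, SYBR Green I) is added and fluorescence measured next morning; values normalized to controls.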
# Potency is read from the fitted curve at half-maximal effect.
SMILES,"activity, negative = inhibition",Potency
CCCCC(CC)COS(=O)(=O)O (stereo not given),-6.38% (inactive),–
CC1(O)CCC(C(C)(C)O)CC1 (stereo not given),1.89% (inactive),–
CCCCCCOC(=O)c1cccnc1,5.86% (inactive),–
FC(F)(F)COCC(F)(F)F,-6.2% (inactive),–
CCCCCCCCCCCC(=O)N(CCO)CCO,16% (inactive),–
O=P(O)(O)OC[C@H]1O[C@](O)(COP(=O)(O)O)[C@@H](O)[C@@H]1O,-0.883% (inactive),–
COc1cc(S(C)=O)ccc1-c1nc2ncccc2[nH]1 (stereo not given),5.25% (inactive),–
O=c1[nH]c(=O)n([C@H]2C[C@H](O)[C@@H](CO)O2)cc1/C=C/Br,12.2% (inactive),–
CC(=O)[C@H]1CC[C@H]2[C@@H]3C=CC4=CC(=O)CC[C@@]4(C)[C@H]3CC[C@]12C,3.16% [at 12.8 µM] (inactive),–
NC(N)=O,14.2% (inactive),–
CCC(C(=O)NC(N)=O)c1ccccc1 (stereo not given),-2.81% (inactive),–
CC(CCc1ccc(O)cc1)NCC(O)c1ccc(O)cc1 (stereo not given),9.6% (inactive),–
Nc1nccs1,1.58% (inactive),–
NC(=S)NS(=O)(=O)c1ccc(N)cc1,-0.475% (inactive),–
O=C(OCc1ccccc1)c1ccc(O)cc1,7.47% (inactive),–
CC1C(=O)CC2C3(C)CCC2(C(C)C(=O)O)C(=O)C13 (stereo not given),7.78% (inactive),–
O=C(NNCS(=O)(=O)O)c1ccncc1,-6.27% (inactive),–
CC(=O)Nc1ccc(OC(C)=O)cc1,2.31% (inactive),–
CC/C(=C(/CC)c1ccc(OP(=O)(O)O)cc1)c1ccc(OP(=O)(O)O)cc1,3.42% (inactive),–
OC[C@H]1O[C@@](CO)(O[C@H]2O[C@H](CO)[C@@H](O)[C@H](O)[C@H]2O)[C@@H](O)[C@@H]1O,2.77% (inactive),–

SMILES,"activity, negative = inhibition",Potency
[O-][N+](=Nc1ccccc1)c1ccccc1,9.28% (inactive),–
NC(=O)[C@H]1O[C@@H](O)[C@H](O)[C@@H](O)[C@@H]1O,3.07% (inactive),–
CC(C)CCC[C@@H](C)[C@H]1CC[C@H]2[C@@H]3CC[C@@H]4C[C@H](O)CC[C@]4(C)[C@H]3CC[C@]12C,-2.48% (inactive),–
ClC(Cl)Cl,6.72% (inactive),–
FC(F)(F)C(F)(F)C(F)(F)C(F)(F)C(F)(F)F,-3.57% (inactive),–
CC(CC=O)CCCC(C)(C)O (stereo not given),-2.03% (inactive),–
CC(C)[C@H](N)C(=O)OCC(CO)OCn1cnc2c(=O)[nH]c(N)nc21 (stereo not given in full),2.37% (inactive),–
CC(C)CCC[C@@H](C)[C@H]1CC[C@H]2[C@@H]3CC=C4C[C@@H](O)CC[C@]4(C)[C@H]3CC[C@]12C,6.8% (inactive),–
CC(C)c1ncc([N+](=O)[O-])n1C,11.4% (inactive),–
CCCc1ccc(C(=O)O)cc1,-15.4% (inactive),–
C=CC(=O)O,7.27% (inactive),–
COC(=O)CC[C@H](N)C(=O)O,0.588% (inactive),–
CN1C(=O)C[C@@H](C(=O)N[C@@H](Cc2cnc[nH]2)C(=O)N2CCC[C@H]2C(N)=O)NC1=O,5.93% (inactive),–
Cc1ncc(C[n+]2csc(CCOP(=O)(O)O)c2C)c(N)n1,1.64% (inactive),–
O=C(O)COc1ccccc1/C=N/NC(=O)c1ccncc1,1.39% (inactive),–
O=C(/C=C/c1cccc(F)c1)NC1CC1,-1.63% (inactive),–
CC(C)(Oc1ccc(C2CCCc3ccccc32)cc1)C(=O)O (stereo not given),4.32% (inactive),–
O=C(O)[C@H]1C(=CCO)O[C@H]2CC(=O)N12,2.09% (inactive),–
CN=C1C=CC(=C(c2ccc(N(C)C)cc2)c2ccc(N(C)C)cc2)C=C1,–,891 nM (active)
CO,6% (inactive),–
